Several values for one entry are separate records, joined by “and”; a condition that tells them apart may be missing. Identical values can stand only once. Inconclusive results are not listed. The source holds several records for some structures; these can differ, active in one and inactive in another. Activity calls are given as the source filed them. Rule for the calls: active = hit-call score of the fitted dose curve at least 0.9, where 1 is the maximum; inconclusive = response in the unintended direction; inactive = score below 0.9.
Legend:
[1] = TOX21_p53_BLA_p2_viability: Viability Assessment in the Tox21 HCT-116 p53 Agonism Beta-lactamase Assay, Phase 2 (AID 2283591);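 note: compound exposure lasted 16 h at 37 °C; actives lower the ATP signal meaning cytotoxicity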
Summary of the method: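 HCT-116 p53-bla cells (4000/well) rested 5 h at 37C, then received compounds in DMSO (217-fold dilution) for 16 h at 37C, 5% CO2. After the CCF4 read, CellTiter-Glo was added; ATP luminescence was read after 30 min at room temperature.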

[2] = target: Cellular tumor antigen p53 (Homo sapiens) (UniProt P04637); assay: TOX21_p53_BLA_p2_ratio: Tox21 HCT-116 p53 Agonism Beta-lactamase Assay, Ratio, Phase 2 (AID 2283592)
Chain of Cellular tumor antigen p53 (Homo sapiens) (P04637 whole entry, looked up): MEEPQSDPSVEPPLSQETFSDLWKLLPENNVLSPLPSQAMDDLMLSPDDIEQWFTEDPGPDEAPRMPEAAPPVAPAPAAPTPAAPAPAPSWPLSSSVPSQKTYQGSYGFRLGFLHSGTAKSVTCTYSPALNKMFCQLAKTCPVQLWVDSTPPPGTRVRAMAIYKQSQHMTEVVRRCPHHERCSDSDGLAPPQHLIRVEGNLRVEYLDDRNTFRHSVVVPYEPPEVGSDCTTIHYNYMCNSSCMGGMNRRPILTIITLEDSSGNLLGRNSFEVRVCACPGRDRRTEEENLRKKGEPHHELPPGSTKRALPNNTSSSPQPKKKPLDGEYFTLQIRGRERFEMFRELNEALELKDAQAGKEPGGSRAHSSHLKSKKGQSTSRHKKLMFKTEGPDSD
Summary of the method: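 Plated HCT116 p53-bla cells (4000/well) received compound after 5 h, then 16 h at 37C/5% CO2. CCF4-AM added, 2 h RT. Ratio of 460 to 530 nm emission taken as the p53 reporter signal.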

[3] = TOX21_p53_BLA_p3_viability: Viability Assessment in the Tox21 HCT-116 p53 Agonism Beta-lactamase Assay, Phase 3 (AID 2283593);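 note: cells exposed to compound for 16 h before reading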
Summary of the method: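 HCT-116 cells (4000/well) rested 5 h at 37C, then got DMSO compounds by pin tool (217-fold dilution) for 16 h at 37C, 5% CO2. After the bla read, CellTiter-Glo was added and luminescence read at 30 min, room temperature.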

[4] = target: Cellular tumor antigen p53 (Homo sapiens) (UniProt P04637); assay: TOX21_p53_BLA_p3_ratio: Tox21 HCT-116 p53 Agonism Beta-lactamase Assay, Ratio, Phase 3 (AID 2283596)
Summary of the method: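 Cells were seeded at 4000/well, rested 5 h at 37C, then dosed with DMSO compound solutions (217-fold dilution) for 16 h. CCF4-AM substrate was loaded for 2 h at room temperature, and the 460/530 nm emission ratio was fitted for gain of signal versus DMSO.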

[5] = TOX21_p53_BLA_p4_viability: Viability Assessment in the Tox21 HCT-116 p53 Agonism Beta-lactamase Assay, Phase 4 (AID 2283597);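 note: hits lower the luminescence signal meaning cytotoxicity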
Summary of the method: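 Readout: ATP luminescence (CellTiter-Glo), measured 30 min after reagent addition at RT. The reagent followed a 2 h CCF4-AM incubation, and the cells had been exposed to compound for 16 h at 37C.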

[6] = target: Cellular tumor antigen p53 (Homo sapiens) (UniProt P04637); assay: TOX21_p53_BLA_p5_ratio: Tox21 HCT-116 p53 Agonism Beta-lactamase Assay, Ratio, Phase 5 (AID 2283599)
Summary of the method: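 HCT-116 cells carrying a p53-inducible beta-lactamase reporter were seeded at 4000 cells/well and dosed after 5 h with compound in DMSO (217-fold dilution). After 16 h at 37C, CCF4-AM substrate was added for 2 h, and the 460/530 nm emission ratio was scored as gain-of-signal versus DMSO.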

[7] = TOX21_p53_BLA_p5_viability: Viability Assessment in the Tox21 HCT-116 p53 Agonism Beta-lactamase Assay, Phase 5 (AID 2283600)
Summary of the method: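 Workflow: seed 4000 cells per well, wait 5 h, add compounds (DMSO, 217-fold dilution), incubate 16 h, load CCF4-AM 2 h, add CellTiter-Glo, read luminescence after 30 min.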

[8] = target: Cellular tumor antigen p53 (Homo sapiens) (UniProt P04637); assay: TOX21_p53_BLA_p4_ratio: Tox21 HCT-116 p53 Agonism Beta-lactamase Assay, Ratio, Phase 4 (AID 2283601)
Summary of the method: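 HCT116 cells carrying an inducible beta-lactamase reporter were plated at 4000 cells/well, rested 5 h, then exposed to compounds in DMSO (217-fold dilution) for 16 h at 37C. CCF4-AM substrate was loaded 2 h at room temperature; 460/530 nm emission ratio scored gain-of-signal versus DMSO.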

PGR (gene 5241) [9] = target: PGR (gene 5241) (UniProt P06401); assay: TOX21_PR_BLA_Followup_Antagonist_ratio: Tox21 HEK293 Progesterone Receptor (PR) Antagonism Beta-lactamase Follow-Up Assay, Ratio (AID 2283934);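 note: PR-UAS-bla HEK293T cells stimulated with 1 nM R5020 agonist for 16 hr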
Chain of PGR (gene 5241) (P06401 whole entry, looked up): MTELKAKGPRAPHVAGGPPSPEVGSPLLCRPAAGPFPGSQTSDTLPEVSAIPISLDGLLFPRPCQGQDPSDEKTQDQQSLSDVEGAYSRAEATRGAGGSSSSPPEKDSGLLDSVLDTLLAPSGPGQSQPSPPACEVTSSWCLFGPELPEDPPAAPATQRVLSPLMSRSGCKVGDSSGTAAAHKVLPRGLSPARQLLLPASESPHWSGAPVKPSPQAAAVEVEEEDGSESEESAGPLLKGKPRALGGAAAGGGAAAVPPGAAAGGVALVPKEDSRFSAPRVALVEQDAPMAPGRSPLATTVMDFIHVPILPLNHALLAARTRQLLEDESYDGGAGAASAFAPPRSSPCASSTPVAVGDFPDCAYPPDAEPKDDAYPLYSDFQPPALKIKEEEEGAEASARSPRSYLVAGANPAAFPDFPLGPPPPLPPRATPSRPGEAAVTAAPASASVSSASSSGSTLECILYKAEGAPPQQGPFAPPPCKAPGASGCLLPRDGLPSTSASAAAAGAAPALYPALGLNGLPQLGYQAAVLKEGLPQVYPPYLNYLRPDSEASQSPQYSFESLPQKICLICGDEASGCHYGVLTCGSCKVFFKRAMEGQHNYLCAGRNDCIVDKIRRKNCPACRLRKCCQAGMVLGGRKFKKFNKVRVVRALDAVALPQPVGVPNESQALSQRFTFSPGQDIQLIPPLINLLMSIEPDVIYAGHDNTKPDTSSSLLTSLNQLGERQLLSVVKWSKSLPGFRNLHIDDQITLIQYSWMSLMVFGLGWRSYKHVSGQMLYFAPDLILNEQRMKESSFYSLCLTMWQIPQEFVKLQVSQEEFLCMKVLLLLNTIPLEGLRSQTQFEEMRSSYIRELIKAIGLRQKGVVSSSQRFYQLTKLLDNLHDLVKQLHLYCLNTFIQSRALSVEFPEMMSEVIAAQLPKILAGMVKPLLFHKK
Summary of the method: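 Cells are plated, rested 6 hr, then dosed with test compound in DMSO and challenged with 1 nM promegestone. After 16 hr incubation, substrate loading for 2 h at room temperature precedes fluorescence reading; viability is measured in the same wells.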

[10] = TOX21_PR_BLA_Followup_Agonist_viability: Viability Assessment in the Tox21 HEK293 Progesterone Receptor (PR) Agonism Beta-lactamase Follow-Up Assay (AID 2283935);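 note: signal loss means lower viability so actives are cytotoxic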
Summary of the method: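 Cells were plated in medium with 2% charcoal-stripped FBS and rested 6 hr. Compounds in DMSO were then added for 16 hr at 37C, followed by the FRET substrate step and CellTiter-Glo luminescence after 30 min.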

[11] = TOX21_PR_BLA_Followup_Antagonist_viability: Viability Assessment in the Tox21 HEK293 Progesterone Receptor (PR) Antagonism Beta-lactamase Follow-Up Assay (AID 2283936);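 note: cells exposed to compound with R5020 agonist for 16 h; hits lower the luminescence signal meaning cytotoxicity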
Summary of the method: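 PR-UAS-bla HEK293T cells in medium with 2% charcoal-stripped FBS were treated with compounds plus R5020 for 16 hr at 37C. After the beta-lactamase read, CellTiter-Glo was added to the same wells and luminescence read after 30 min at room temperature.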

PGR (gene 5241) [12] = target: PGR (gene 5241) (UniProt P06401); assay: TOX21_PR_LUC_Followup_Antagonist: Tox21 HEK293 Progesterone Receptor (PR) Antagonism Luciferase Follow-Up Assay (AID 2283938);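 note: curve fitted upward as signal gain over DMSO baseline despite antagonist label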
Summary of the method: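 Cells are grown 5 days in charcoal-stripped-FBS assay medium, plated, left 5 h, then dosed with compound and incubated 16 h. ONE-Glo reagent is added and luminescence read after 30 min.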

Measured: AC50

O=C1c2ccccc2C(=O)C1C(=O)C(c1ccccc1)c1ccccc1
inactive: [1] | [3] | [4] | [6] | [7]
active: [2] 37.1 µM | [5] 44 µM | [8] 36.6 µM

c1ccoc1
inactive: [1] | [2] | [3] | [4] | [5] | [6] | [7]

C[C@H]1CC[C@]2(NC1)O[C@H]1C[C@H]3[C@@H]4CC[C@H]5C[C@@H](O[C@@H]6O[C@H](CO)[C@H](O[C@@H]7O[C@H](CO)[C@@H](O)[C@H](O[C@@H]8OC[C@@H](O)[C@H](O)[C@H]8O)[C@H]7O[C@@H]7O[C@H](CO)[C@@H](O)[C@H](O)[C@H]7O)[C@H](O)[C@H]6O)CC[C@]5(C)[C@H]4CC[C@]3(C)[C@H]1[C@@H]2C
active: [1] 4.84 µM | [2] 31.4 µM | [3] 5.23 µM | [4] 29.4 µM | [5] 4.05 µM | [6] 30.3 µM | [7] 6.08 µM | [8] 24 µM

Clc1ccc(CO/N=C(\Cn2ccnc2)c2ccc(Cl)cc2Cl)c(Cl)c1
inactive: [3] | [7]
active: [1] 23 µM | [2] 38.7 µM | [4] 42.8 µM | [5] 33.4 µM | [6] 36.3 µM

COC(COC(N)=O)C1=C(N2CC2)C(=O)C(C)=C(N2CC2)C1=O (centres undefined)
inactive: [1] | [5]
active: [2] 6.58 µM | [3] 18.2 µM | [4] 0.121 µM | [6] 0.219 µM | [7] 36.3 µM

ClCCOCOCCCl
inactive: [1] | [2] | [3] | [4] | [5] | [6] | [7]

FC(F)(F)c1cccc(C2=CCN(CCc3ccc4ccccc4c3)CC2)c1
inactive: [1] | [2] | [3] | [4] | [5]

C[C@]12C/C(=C/O)C(=O)C[C@@H]1CC[C@@H]1[C@@H]2CC[C@@]2(C)[C@H]1CC[C@]2(C)O
inactive: [1] | [2] | [6] | [7] | [8] | PGR (gene 5241) [9] | [10] | [11] | PGR (gene 5241) [12]
active: [2] 42.5 µM | [7] 71.4 µM | [8] 42.4 µM

CCOC(=S)S
inactive: [1] | [2] | [3] | [4] | [5] | [6] | [7] | [8]
active: [4] 86.6 µM

CCC1(c2cnc[nH]2)Cc2ccccc2C1
not listed: PGR (gene 5241) [9] | [10] | [11] | PGR (gene 5241) [12]
inactive: all other assays above

C1CN(P2(N3CC3)=NP(N3CC3)(N3CC3)=NP(N3CC3)(N3CC3)=N2)CCO1 (centres undefined)
active: [4] 23 µM
not listed: PGR (gene 5241) [9] | [10] | [11] | PGR (gene 5241) [12]
inactive: all other assays above

Nc1ccncc1
not listed: PGR (gene 5241) [9] | [10] | [11] | PGR (gene 5241) [12]
inactive: all other assays above

O=P1(N(CCCl)CCCl)NC(OO)CCO1 (centres undefined)
not listed: PGR (gene 5241) [9] | [10] | [11] | PGR (gene 5241) [12]
inactive: all other assays above

Nc1ccc(Cc2ccc(N)c(Cl)c2)cc1Cl
active: [2] 68.5 µM | [3] 77.1 µM | [4] 71.5 µM
inactive: [1] | [5] | [6] | [7] | [8]

C/C(=C\c1csc(C)n1)[C@@H]1C[C@@H]2O[C@]2(C)CCC[C@H](C)[C@H](O)[C@@H](C)C(=O)C(C)(C)[C@@H](O)CC(=O)O1
inactive: [1] | [3] | [5] | [7]
active: [2] 0.0698 µM | [4] 0.0123 µM | [6] 0.732 µM

CO[C@]12CC[C@@]3(C[C@@H]1[C@](C)(O)C(C)(C)C)[C@H]1Cc4ccc(O)c5c4[C@@]3(CCN1CC1CC1)[C@H]2O5
inactive: [2] | [6] | [7]
active: [1] 75 µM | [3] 70.3 µM | [4] 86.6 µM | [5] 60.6 µM | [8] 84.8 µM

F/C(COc1ccc2c(c1)[nH]c1ccccc12)=C1/CN2CCC1CC2
active: [5] 27.3 µM
inactive: [1] | [2] | [3] | [4] | [6] | [7]

CC(C)[C@@]1(NC(=O)[C@@H]2C[C@@H]3c4cccc5[nH]cc(c45)C[C@H]3N(C)C2)O[C@@]2(O)[C@@H]3CCCN3C(=O)[C@H](Cc3ccccc3)N2C1=O
inactive: [1] | [2] | [3] | [4] | [5] | [6] | [7] | [8]
active: [5] 33.9 µM

CC1CCC(C(C)C)C(OC(=O)c2ccccc2N)C1 (centres undefined)
active: [1] 45.5 µM and 38.5 µM | [2] 76.3 µM | [3] 23 µM | [5] 45.5 µM and 34.7 µM | [6] 42.8 µM | [7] 31.7 µM
inactive: [2] | [7] | [8]

Fc1ccc(C(OCCN2CCN(CCCc3ccccc3)CC2)c2ccc(F)cc2)cc1
active: [1] 33 µM | [2] 33.7 µM | [3] 31 µM | [4] 24.9 µM | [5] 25.1 µM | [6] 40.4 µM | [7] 38.4 µM | [8] 39 µM

Nc1ccc([As](=O)(O)O)cc1
active: [2] 35.1 µM | [8] 42.1 µM
inactive: [1] | [2] | [4] | [5] | [6] | [7] | [8]

CCC1(CC)C(=O)NC(=O)N(C)C1=O
inactive: [1] | [2] | [3] | [4] | [5] | [6]

OCC(Cl)CCl (centres undefined)
inactive: [1] | [2] | [3] | [4] | [5] | [6] | [7]

CN(C)S(=O)(=O)N(SC(F)(Cl)Cl)c1ccccc1
active: [1] 87.1 µM | [2] 26.3 µM | [5] 86.8 µM | [6] 32.3 µM | [7] 86.8 µM | [8] 48.6 µM
inactive: [3] | [4]

COC(=O)c1cncn1C(C)c1ccccc1 (centres undefined)
inactive: [1] | [2] | [3] | [4] | [5] | [6]

Source: PubChem BioAssay (EPA / NIEHS)
